The target in experiment [1] is T1, Ephrin type-A receptor 3 (Homo sapiens) (UniProt P29320).
T1 sequence (whole entry): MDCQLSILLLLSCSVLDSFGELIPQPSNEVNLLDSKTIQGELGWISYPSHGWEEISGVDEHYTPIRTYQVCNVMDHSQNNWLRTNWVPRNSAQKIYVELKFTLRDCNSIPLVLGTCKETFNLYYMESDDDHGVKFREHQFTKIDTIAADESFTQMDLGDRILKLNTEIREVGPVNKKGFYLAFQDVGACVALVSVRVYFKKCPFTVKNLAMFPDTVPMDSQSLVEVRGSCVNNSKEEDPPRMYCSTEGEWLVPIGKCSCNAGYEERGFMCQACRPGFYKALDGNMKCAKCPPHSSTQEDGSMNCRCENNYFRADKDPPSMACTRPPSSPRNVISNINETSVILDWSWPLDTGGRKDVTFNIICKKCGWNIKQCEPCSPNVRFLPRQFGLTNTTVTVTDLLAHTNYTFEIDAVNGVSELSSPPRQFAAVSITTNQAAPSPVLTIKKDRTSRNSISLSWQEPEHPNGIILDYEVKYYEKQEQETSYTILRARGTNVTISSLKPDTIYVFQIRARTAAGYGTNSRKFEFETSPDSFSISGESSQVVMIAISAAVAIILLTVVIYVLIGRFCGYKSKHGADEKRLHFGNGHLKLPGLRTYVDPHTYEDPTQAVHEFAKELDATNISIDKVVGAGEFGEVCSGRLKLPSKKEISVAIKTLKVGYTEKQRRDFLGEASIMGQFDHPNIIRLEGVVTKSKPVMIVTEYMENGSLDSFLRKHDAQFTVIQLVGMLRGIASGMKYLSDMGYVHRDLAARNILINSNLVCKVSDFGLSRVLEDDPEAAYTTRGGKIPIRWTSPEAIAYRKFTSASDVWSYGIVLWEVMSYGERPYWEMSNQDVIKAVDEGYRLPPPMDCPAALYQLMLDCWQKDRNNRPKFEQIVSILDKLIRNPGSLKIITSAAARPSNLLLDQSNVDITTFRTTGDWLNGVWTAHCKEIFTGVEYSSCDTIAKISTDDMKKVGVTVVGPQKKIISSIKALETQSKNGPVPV
To be noted: at 10 µM.

Experiment [2] concerns the target Ephrin type-A receptor 7 (Homo sapiens) (UniProt Q15375). To be noted: at 1 µM.
Experiment [3] shares this target. To be noted: at 10 µM.
Experiment [4] has as its target T2, Ephrin type-A receptor 8 (Homo sapiens) (UniProt P29322).
T2 sequence (whole entry): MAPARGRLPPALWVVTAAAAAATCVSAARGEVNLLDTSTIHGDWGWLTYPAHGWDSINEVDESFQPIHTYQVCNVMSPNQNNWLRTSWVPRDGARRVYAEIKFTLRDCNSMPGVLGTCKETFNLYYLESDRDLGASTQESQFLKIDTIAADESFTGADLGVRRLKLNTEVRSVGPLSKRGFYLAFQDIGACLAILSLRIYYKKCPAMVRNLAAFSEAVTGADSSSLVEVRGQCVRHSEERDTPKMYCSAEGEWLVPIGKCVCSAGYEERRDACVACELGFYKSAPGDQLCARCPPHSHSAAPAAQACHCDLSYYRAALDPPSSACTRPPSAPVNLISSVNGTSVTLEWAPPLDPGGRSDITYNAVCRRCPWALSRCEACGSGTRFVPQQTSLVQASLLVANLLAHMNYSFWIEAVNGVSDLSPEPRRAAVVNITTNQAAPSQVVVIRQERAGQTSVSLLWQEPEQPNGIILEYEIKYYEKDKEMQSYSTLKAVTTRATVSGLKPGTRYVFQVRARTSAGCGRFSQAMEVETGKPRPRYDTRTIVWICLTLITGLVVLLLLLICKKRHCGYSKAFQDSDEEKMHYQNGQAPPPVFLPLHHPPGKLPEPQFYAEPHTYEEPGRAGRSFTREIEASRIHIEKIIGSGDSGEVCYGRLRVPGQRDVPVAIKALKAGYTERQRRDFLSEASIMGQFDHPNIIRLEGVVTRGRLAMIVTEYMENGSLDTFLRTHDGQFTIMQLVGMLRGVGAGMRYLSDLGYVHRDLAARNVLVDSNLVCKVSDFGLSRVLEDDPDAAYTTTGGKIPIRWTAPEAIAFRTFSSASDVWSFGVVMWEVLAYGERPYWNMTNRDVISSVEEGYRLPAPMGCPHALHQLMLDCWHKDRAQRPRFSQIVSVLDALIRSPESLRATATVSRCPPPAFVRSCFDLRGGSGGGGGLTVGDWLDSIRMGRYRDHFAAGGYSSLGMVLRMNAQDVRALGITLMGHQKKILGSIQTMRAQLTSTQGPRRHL
To be noted: at 1 µM.

For experiment [5], the target named is T2, Ephrin type-A receptor 8 (Homo sapiens). To be noted: at 10 µM.
Experiment [6] deals with T3, Ephrin type-B receptor 1 (Homo sapiens) (UniProt P54762).
T3 sequence (whole entry): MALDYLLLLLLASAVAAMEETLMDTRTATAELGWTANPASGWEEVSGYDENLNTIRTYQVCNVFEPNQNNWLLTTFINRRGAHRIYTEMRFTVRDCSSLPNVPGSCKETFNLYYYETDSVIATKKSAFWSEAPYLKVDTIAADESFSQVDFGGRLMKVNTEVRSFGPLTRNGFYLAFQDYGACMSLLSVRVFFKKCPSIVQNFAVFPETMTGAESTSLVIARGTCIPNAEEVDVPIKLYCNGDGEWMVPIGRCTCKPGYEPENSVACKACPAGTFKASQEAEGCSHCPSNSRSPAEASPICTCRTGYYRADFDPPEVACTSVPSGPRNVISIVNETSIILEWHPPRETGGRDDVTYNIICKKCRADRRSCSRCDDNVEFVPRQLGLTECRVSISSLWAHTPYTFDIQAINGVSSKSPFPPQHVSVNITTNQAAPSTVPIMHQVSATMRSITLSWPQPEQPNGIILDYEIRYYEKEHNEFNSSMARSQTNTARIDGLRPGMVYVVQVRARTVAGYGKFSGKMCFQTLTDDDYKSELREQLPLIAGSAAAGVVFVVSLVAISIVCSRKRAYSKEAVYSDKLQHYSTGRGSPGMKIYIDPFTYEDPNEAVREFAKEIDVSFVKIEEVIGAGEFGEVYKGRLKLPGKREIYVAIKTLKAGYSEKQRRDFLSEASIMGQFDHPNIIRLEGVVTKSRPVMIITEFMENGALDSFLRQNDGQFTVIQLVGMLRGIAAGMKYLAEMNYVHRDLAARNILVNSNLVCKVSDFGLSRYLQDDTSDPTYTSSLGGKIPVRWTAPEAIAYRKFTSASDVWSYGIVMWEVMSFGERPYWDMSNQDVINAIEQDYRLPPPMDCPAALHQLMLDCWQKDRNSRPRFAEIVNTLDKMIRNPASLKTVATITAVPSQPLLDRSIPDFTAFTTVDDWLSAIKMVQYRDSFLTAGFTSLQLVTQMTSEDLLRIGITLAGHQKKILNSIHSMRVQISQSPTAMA
To be noted: at 10 µM.

Experiment [7] concerns the target T4, Ephrin type-B receptor 2 (Homo sapiens) (UniProt P29323).
T4 sequence (whole entry): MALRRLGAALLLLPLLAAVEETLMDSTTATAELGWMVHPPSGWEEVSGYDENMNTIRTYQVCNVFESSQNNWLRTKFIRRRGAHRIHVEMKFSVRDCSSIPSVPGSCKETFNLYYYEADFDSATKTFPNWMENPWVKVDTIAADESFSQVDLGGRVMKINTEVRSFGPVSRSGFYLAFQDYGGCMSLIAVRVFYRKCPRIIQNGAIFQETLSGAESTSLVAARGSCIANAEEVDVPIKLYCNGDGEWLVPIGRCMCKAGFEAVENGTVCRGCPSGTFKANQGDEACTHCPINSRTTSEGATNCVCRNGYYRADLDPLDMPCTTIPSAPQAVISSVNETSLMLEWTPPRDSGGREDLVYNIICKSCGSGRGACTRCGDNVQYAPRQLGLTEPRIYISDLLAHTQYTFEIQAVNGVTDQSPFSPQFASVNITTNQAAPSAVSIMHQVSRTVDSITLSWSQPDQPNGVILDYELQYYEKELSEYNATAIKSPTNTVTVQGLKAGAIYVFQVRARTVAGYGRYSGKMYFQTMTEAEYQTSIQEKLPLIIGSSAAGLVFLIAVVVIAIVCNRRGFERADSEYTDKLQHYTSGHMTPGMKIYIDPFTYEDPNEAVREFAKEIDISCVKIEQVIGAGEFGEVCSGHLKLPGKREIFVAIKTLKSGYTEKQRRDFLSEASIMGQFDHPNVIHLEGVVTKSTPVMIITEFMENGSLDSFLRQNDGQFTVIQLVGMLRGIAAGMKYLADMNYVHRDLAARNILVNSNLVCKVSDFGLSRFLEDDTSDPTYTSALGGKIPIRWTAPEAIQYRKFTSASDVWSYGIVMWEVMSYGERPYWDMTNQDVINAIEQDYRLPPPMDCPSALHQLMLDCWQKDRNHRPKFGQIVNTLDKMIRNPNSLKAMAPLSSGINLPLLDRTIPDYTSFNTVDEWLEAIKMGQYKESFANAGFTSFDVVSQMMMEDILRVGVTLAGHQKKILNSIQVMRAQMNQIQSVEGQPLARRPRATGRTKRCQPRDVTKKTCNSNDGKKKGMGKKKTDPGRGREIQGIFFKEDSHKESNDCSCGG
To be noted: at 10 µM.

In experiment [8] the target is T5, Ephrin type-B receptor 4 (Homo sapiens) (UniProt P54760).
T5 sequence (whole entry): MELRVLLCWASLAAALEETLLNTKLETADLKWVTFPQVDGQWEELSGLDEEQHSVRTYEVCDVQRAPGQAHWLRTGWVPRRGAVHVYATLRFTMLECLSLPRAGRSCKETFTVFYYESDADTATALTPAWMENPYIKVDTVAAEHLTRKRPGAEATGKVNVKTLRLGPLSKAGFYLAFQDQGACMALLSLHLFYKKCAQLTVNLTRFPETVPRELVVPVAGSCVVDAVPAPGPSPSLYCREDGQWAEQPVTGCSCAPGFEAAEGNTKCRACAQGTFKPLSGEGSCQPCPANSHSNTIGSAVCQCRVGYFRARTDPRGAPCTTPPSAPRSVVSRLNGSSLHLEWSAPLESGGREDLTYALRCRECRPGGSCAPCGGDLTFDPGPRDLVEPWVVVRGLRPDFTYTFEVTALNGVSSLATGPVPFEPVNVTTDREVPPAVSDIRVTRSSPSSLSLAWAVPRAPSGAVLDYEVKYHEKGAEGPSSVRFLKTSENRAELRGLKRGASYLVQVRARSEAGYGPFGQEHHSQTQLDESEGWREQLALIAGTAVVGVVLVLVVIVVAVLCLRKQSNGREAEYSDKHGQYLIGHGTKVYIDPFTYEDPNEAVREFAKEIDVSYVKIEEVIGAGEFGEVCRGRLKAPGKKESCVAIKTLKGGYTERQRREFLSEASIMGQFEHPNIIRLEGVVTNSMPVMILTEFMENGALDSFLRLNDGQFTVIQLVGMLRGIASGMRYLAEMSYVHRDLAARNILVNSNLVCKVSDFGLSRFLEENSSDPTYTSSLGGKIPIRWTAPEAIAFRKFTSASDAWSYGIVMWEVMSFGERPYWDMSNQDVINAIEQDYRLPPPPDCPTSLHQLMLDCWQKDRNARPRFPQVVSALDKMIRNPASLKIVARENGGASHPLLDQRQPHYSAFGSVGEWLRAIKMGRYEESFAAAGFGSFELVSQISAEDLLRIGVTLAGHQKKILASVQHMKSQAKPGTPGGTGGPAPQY
To be noted: at 10 µM.

The target of experiment [9] is Receptor tyrosine-protein kinase erbB-4 (Homo sapiens) (UniProt Q15303). To be noted: at 10 µM.
Experiment [10] has as its target Focal adhesion kinase 1 (Homo sapiens) (UniProt Q05397). To be noted: at 1 µM.

Ephrin type-A receptor 7 (Homo sapiens), sequence (Q15375 28-998 limits assumed): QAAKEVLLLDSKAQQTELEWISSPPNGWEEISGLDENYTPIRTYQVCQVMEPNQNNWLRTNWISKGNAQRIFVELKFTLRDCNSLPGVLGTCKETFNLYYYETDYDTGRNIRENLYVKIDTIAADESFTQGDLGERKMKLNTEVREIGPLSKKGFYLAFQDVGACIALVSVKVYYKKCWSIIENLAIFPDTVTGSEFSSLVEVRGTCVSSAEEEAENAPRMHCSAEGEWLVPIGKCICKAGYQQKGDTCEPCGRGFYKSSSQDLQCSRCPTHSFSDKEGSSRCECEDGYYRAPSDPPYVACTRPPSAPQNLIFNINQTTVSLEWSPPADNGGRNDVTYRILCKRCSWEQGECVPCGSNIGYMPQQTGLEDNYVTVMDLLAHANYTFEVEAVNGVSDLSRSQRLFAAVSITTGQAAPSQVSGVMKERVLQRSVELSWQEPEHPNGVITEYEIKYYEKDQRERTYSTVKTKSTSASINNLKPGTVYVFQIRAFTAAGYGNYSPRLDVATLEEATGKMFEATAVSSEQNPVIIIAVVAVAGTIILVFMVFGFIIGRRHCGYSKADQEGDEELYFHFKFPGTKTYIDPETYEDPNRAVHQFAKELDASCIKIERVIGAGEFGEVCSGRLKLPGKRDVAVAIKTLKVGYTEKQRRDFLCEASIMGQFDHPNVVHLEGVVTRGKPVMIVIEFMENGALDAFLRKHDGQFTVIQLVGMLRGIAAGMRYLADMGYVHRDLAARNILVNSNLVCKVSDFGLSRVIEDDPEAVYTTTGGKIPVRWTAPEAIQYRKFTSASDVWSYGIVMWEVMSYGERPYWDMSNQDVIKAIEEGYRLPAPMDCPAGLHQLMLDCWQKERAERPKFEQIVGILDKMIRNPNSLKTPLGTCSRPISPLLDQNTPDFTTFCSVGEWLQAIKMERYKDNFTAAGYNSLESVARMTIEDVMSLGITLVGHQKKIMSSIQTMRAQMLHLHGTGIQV
Focal adhesion kinase 1 (Homo sapiens), sequence (Q05397 2-1052 limits assumed): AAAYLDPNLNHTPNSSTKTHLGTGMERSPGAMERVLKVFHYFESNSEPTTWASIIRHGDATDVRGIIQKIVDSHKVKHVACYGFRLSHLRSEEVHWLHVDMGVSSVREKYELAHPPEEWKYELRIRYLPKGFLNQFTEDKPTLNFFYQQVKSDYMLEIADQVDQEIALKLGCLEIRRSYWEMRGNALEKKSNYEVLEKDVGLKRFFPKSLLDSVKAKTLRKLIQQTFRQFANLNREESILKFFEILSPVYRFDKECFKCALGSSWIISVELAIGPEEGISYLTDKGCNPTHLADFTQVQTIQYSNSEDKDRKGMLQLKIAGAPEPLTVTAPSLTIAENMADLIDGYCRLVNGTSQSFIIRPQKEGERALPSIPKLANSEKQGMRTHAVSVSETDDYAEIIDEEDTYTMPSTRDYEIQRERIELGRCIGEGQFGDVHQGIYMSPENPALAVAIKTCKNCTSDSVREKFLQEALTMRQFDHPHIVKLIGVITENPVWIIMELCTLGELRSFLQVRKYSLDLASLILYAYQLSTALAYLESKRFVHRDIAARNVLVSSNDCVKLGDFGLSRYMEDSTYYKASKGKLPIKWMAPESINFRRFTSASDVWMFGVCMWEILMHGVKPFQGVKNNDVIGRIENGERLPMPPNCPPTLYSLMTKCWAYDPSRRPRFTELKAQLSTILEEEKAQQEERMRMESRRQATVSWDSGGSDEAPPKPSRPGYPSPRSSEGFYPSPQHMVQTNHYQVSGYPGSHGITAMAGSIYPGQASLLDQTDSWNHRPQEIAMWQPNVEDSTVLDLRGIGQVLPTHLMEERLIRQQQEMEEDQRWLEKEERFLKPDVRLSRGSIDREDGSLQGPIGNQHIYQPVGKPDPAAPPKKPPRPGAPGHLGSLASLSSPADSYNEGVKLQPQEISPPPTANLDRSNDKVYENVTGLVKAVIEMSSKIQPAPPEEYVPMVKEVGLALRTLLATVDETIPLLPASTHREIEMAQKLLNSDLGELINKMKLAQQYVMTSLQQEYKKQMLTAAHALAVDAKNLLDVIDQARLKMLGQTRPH
Receptor tyrosine-protein kinase erbB-4 (Homo sapiens), sequence (Q15303 whole entry): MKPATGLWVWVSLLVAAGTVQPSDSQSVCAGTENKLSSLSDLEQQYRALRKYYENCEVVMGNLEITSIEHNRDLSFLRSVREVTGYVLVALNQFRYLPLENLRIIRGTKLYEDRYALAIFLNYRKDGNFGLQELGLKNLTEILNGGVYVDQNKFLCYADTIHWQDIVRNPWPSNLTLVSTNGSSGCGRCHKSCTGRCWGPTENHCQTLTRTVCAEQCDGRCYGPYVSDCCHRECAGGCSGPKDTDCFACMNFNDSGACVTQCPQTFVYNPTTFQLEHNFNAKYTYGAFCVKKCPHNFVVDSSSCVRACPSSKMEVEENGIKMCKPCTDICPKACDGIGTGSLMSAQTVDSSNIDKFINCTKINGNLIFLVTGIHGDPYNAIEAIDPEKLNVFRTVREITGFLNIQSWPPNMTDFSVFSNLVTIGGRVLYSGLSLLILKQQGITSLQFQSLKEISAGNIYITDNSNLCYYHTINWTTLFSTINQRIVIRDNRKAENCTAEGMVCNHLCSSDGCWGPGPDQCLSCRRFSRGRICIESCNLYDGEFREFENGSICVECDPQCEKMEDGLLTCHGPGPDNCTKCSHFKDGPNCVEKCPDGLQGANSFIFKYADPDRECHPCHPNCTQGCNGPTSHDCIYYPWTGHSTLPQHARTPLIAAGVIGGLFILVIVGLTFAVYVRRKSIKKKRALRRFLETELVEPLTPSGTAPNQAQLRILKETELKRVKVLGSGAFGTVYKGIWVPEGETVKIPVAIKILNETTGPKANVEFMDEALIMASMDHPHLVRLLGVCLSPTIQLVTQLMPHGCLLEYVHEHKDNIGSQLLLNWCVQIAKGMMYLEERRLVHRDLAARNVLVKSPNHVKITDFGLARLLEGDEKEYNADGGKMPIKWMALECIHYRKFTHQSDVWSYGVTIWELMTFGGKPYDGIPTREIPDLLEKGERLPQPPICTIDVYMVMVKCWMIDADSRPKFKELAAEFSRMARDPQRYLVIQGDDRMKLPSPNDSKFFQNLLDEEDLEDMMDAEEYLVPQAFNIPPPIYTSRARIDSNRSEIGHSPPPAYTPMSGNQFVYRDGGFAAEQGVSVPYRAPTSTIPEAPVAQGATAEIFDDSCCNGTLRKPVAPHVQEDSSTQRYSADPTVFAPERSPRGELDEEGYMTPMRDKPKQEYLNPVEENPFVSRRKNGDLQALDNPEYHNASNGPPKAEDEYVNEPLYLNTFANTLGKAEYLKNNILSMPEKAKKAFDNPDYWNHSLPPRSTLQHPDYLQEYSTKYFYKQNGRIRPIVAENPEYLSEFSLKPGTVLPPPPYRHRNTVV

As usually defined, the residual activity is what remains of the control signal, in per cent. Read a high residual activity as a small loss of activity. As to `N#CCCc1ccc2c(c1)-c1[nH]c3ccc([N+](=O)[O-])cc3c1CC(=O)N2`, the residual activity came to 43% in experiment [1]; 79% in experiment [2]; 56% in experiment [3]; 77% in experiment [4]; 69% in experiment [5]; 74% in experiment [6]. Further, the residual activity was 67% in experiment [7], 77% in [8], 76% in [9] and 50% in experiment [10].

Source of the values: ChEMBL document CHEMBL2218924, “A broad activity screen in support of a chemogenomic map for kinase signalling research and drug discovery” (Biochem J, 2013).
